Measured values as given in the supplement of paper PMC10849652.
About 7,900 targets were measured; listed, in parts, are those with a hit and a random draw of the rest. About 0.6% of all pairs of compound and target were hits. Values without a mark were called inactive.

How the values were obtained:
Assay in all cases: log2 fold change, soluble protein after heating vs DMSO (PISA); higher = thermal stabilisation; K562 cells, 10 uM, 30 min; active = over 0.2 and 3.5 SD of the protein, either way, in both replicates (recomputed)
[1] = compound: COC1=CC=C(C=C1)CN2C=CC3=C2C=C(C=C3)C(=O)NO
Procedure, shortened: (§1)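 For each measurement, 10 μM compound was applied for 30 min to K562 cells at 2×10^6 cells/mL. Aliquots were heated for 3 min across 48°C-58°C, pooled, and extracted in PBS with 0.5% NP-40 at 4°C; the supernatant after 21,000xg for 90 min was soluble protein. This was quantified by TMTpro 16plex LC-MS/MS with channel sums equalised, and thermal stability was reported relative to control samples from duplicates, on a log2 fold-change scale.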

[2] = compound: CON(C)C(=O)N1N=C(c2cc(F)ccc2F)S[C@@]1(CCCN)c1ccccc1 [filanesib]
Procedure, shortened: as §1

[3] = compound: CO[C@H]1C[C@@H]2CC[C@@H](C)[C@@](O)(O2)C(=O)C(=O)N2CCCC[C@H]2C(=O)O[C@H]([C@H](C)C[C@@H]2CC[C@H](n3cnnn3)[C@H](OC)C2)CC(=O)[C@H](C)/C=C(\C)[C@@H](O)[C@@H](OC)C(=O)[C@H](C)C[C@H](C)/C=C/C=C/C=C/1C [zotarolimus]
Procedure, shortened: as §1

[4] = compound: COc1cc(C(=O)O)ccc1NC(=O)[C@@H]1N[C@@H](CC(C)(C)C)[C@](C#N)(c2ccc(Cl)cc2F)[C@H]1c1cccc(Cl)c1F [idasanutlin]
Procedure, shortened: as §1

[5] = compound: COc1cc(Nc2ncc3c(n2)-c2ccc(Cl)cc2C(c2c(F)cccc2OC)=NC3)ccc1C(=O)O [alisertib]
Procedure, shortened: as §1

[6] = compound: COc1cc2nc(-c3cc(F)ccc3O)nc(N[C@@H]3CNC[C@H]3C(C)(C)O)c2cc1OC
Procedure, shortened: as §1

[7] = compound: COc1cc2ncnc(Nc3ccc(F)c(Cl)c3)c2cc1OCCCN1CCOCC1 [gefitinib]
Procedure, shortened: as §1

[8] = compound: COc1cccc2cc(-c3nc([C@H]4CC[C@H](C(=O)O)CC4)n4ncnc(N)c34)[nH]c12
Procedure, shortened: as §1

[9] = compound: CS(=O)(=O)CCNCc1ccc(-c2ccc3ncnc(Nc4ccc(OCc5cccc(F)c5)c(Cl)c4)c3c2)o1 [lapatinib]
Procedure, shortened: as §1

[10] = compound: CS(=O)(=O)N1CCN(Cc2cc3nc(-c4cccc5[nH]ncc45)nc(N4CCOCC4)c3s2)CC1 [pictilisib]
Procedure, shortened: as §1

UniProt Q15005, sequence (Q15005 whole entry, looked up): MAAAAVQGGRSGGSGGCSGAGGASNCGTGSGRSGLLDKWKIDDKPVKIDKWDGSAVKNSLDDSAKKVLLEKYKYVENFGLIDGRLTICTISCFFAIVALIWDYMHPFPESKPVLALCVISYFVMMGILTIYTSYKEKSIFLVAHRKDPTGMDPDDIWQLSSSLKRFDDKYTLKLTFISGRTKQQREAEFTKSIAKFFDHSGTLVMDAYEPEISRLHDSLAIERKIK
UniProt Q9UKI8, sequence (Q9UKI8 whole entry, looked up): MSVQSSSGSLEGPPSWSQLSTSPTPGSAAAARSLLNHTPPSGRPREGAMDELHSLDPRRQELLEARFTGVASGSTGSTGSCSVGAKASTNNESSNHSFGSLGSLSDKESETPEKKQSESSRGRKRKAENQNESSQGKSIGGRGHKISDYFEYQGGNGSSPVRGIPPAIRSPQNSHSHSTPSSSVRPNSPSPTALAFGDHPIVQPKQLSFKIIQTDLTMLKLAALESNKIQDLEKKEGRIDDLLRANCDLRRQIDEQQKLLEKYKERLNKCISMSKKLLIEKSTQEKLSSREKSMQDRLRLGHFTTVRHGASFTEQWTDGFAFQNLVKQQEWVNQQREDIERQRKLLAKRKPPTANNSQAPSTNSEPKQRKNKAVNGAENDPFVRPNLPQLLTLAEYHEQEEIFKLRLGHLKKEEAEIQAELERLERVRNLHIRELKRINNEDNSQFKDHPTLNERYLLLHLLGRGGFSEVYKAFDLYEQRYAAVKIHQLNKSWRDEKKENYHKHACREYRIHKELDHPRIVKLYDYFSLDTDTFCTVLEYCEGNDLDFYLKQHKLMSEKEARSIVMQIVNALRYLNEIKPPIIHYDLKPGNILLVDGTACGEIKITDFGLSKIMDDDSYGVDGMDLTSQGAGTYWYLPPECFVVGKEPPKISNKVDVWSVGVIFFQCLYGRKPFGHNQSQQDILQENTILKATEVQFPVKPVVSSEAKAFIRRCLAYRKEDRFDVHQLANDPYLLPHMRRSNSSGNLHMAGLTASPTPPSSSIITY
UniProt O95149, sequence (O95149 whole entry, looked up): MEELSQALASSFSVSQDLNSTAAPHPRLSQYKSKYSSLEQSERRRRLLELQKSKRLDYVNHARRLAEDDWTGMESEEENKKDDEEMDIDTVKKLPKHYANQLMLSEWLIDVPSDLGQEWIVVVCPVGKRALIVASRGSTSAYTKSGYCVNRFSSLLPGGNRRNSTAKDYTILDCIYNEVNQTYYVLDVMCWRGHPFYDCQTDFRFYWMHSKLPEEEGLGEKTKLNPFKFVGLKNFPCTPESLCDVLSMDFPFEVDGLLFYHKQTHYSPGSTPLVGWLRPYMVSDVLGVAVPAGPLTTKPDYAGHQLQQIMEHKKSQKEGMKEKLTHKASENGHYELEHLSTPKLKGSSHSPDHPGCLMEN
UniProt Q9BVV7, sequence (Q9BVV7 whole entry, looked up): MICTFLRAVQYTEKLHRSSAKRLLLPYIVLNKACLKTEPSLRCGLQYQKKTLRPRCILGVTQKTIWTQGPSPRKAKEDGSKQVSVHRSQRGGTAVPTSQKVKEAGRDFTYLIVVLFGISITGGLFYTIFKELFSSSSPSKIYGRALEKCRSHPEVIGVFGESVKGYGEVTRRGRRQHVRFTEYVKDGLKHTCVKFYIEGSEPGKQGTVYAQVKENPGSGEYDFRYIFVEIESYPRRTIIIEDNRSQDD
UniProt Q86UE8, sequence (Q86UE8 whole entry, looked up): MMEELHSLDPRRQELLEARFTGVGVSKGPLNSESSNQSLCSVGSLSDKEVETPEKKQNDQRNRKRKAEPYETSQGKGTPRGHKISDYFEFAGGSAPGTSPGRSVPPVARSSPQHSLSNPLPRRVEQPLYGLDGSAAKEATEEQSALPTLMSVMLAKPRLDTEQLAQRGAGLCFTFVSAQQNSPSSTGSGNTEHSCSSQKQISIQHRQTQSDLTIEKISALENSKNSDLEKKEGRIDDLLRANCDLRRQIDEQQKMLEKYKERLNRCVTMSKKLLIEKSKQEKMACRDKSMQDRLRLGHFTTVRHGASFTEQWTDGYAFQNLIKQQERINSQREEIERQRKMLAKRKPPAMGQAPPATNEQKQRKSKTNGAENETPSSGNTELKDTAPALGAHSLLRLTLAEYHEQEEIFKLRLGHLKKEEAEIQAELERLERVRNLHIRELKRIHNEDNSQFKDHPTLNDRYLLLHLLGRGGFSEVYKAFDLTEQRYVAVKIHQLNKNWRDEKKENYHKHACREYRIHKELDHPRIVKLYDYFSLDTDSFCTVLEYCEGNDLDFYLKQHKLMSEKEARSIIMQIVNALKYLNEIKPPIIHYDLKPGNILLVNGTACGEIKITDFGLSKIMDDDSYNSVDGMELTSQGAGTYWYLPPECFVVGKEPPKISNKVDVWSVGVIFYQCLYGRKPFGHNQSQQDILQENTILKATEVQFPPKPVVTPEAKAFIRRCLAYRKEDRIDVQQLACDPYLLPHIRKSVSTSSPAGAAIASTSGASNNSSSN
UniProt O60271, sequence (O60271 whole entry, looked up): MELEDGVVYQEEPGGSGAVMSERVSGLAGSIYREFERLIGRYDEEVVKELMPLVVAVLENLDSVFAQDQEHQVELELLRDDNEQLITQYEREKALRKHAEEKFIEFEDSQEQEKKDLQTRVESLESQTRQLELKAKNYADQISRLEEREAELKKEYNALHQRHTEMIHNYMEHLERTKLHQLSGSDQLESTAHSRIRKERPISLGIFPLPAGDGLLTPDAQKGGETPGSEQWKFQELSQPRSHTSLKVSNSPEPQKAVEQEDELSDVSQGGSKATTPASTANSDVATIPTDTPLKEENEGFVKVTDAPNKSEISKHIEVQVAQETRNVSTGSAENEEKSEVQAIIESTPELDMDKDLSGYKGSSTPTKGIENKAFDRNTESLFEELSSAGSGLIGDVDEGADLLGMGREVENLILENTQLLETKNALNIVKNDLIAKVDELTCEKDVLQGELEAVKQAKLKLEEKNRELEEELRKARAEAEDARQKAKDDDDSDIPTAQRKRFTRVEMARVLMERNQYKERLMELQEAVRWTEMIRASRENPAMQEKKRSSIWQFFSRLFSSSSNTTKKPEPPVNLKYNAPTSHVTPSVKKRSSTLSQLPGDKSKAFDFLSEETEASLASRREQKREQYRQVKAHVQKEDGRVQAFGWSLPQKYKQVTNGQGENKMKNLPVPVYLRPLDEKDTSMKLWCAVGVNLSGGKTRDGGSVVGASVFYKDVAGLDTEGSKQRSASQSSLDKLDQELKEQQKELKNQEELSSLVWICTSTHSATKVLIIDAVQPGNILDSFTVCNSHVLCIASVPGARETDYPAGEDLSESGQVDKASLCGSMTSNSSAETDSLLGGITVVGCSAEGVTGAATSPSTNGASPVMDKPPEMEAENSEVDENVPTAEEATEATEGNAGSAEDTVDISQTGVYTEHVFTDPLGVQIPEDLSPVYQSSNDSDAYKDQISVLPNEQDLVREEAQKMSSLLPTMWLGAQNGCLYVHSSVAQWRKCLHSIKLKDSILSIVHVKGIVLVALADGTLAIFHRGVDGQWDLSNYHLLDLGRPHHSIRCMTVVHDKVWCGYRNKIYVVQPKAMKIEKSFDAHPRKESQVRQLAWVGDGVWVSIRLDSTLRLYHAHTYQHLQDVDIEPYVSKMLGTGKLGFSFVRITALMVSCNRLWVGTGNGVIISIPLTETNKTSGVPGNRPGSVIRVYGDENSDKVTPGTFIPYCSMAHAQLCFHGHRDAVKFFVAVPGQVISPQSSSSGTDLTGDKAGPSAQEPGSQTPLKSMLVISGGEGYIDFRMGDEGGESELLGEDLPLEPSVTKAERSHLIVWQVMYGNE
UniProt Q9H2G2, sequence (Q9H2G2 whole entry, looked up): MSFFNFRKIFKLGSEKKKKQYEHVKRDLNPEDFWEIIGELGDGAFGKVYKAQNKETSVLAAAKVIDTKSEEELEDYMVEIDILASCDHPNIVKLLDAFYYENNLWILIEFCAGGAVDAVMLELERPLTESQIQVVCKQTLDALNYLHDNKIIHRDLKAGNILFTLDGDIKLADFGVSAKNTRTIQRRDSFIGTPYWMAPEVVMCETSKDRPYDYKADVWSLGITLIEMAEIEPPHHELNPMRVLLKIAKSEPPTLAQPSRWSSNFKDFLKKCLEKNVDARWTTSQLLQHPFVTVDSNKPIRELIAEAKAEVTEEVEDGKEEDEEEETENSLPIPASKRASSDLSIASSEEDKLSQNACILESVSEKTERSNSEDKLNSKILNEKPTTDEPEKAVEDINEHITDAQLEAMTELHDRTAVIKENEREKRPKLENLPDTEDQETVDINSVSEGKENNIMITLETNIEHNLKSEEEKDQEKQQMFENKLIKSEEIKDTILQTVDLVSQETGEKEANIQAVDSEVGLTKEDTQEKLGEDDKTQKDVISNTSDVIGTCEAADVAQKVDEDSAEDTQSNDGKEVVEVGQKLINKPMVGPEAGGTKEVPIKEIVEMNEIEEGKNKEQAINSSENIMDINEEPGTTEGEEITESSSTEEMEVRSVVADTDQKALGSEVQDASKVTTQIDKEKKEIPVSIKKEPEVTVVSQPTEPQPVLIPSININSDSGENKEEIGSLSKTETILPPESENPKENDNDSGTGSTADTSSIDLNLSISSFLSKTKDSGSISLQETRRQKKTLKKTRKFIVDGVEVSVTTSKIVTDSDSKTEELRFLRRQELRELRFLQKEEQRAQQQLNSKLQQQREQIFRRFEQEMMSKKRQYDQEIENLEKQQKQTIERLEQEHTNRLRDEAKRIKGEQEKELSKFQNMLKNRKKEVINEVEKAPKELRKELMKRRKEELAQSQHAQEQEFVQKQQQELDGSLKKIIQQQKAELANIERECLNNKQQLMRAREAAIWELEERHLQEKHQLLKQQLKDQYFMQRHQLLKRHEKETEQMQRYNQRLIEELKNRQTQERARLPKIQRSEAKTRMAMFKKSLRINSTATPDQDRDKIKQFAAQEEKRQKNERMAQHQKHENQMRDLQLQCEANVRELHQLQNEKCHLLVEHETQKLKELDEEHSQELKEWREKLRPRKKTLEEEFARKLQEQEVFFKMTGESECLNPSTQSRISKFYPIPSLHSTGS

Target	log2 fold change [1]	log2 fold change [2]	log2 fold change [3]	log2 fold change [4]	log2 fold change [5]	log2 fold change [6]	log2 fold change [7]	log2 fold change [8]	log2 fold change [9]	log2 fold change [10]
SNX11 (UniProt Q9Y5W9)	0.025	-0.128	0.043	-0.008	-0.062	-0.15	-0.05	0.038	0.014	-0.173
TLK1 (UniProt Q9UKI8)	-0.011	-0.021	0.019	-0.009	-0.023	-0.029	0.006	0.064	-0.018	-0.04
TBC1D24 (UniProt Q9ULP9)	0.032	-0.145	0.006	-0.127	-0.102	-0.028	0.007	0.05	0.032	-0.082
SMAP2 (UniProt Q8WU79)	-0.029	0.048	0.045	-0.039	0.11	0.247 (active)	0.043	-0.072	-0.009	-0.015
TLK2 isoform 2 (UniProt Q86UE8)	-0.019	0.038	0.032	0.087	0.115	-0.036	0.007	0.06	0.041	-0.071
STK25 (UniProt O00506)	-0.06	-0.006	-0.039	0.006	-0.055	0.076	-0.061	0.038	-0.047	0.053
SPTBN4 (UniProt Q9H254)	-0.036	-0.068	0.014	-0.237	-0.116	-0.202	-0.047	0.158	0.041	0.175
SNUPN (UniProt O95149)	0.001	-0.09	-0.007	0.05	-0.013	-0.05	0.014	0.005	0.019	-0.021
STOM (UniProt P27105)	0.004	-0.068	-0.083	0.046	-0.154	-0.045	-0.062	-0.004	0.067	-0.022
SNW1 (UniProt Q13573)	0.014	0.039	-0.068	0.034	-0.08	0.073	-0.068	0	0.011	-0.035
SMAD9 (UniProt O15198)	-0.002	0.009	-0.033	-0.132	-0.014	-0.012	0.066	-0.005	0.051	0.148
SRSF10 (UniProt O75494)	-0.102	0.424	-0.157	0.388	-0.099	-0.169	-0.009	-0.056	0.101	-0.042
SRSF6 (UniProt Q13247)	-0.209	0.218	-0.118	0.375	-0.105	-0.134	0.033	-0.032	0.163	-0.473
SPAST (UniProt Q9UBP0)	0.03	-0.028	-0.006	-0.038	-0.1	0.096	-0.019	-0.042	-0.019	-0.041
SLC25A39 (UniProt Q9BZJ4)	-0.069	-0.255	0.073	-0.115	0.123	-0.49	-0.344	0.224	-0.044	-0.072
SRPRA (UniProt P08240)	0.008	-0.022	-0.005	-0.107	-0.005	0.122	-0.032	-0.002	0.013	-0.012
THRAP3 (UniProt Q9Y2W1)	0.087	0.155	-0.117	0.12	-0.095	-0.127	0.15	0.13	0.066	0.005
SPECC1 (UniProt Q5M775)	-0.357 (active)	0.064	0.038	-0.111	-0.019	-0.014	0.028	0.309 (active)	-0.006	0.08
SLK isoform 2 (UniProt Q9H2G2)	0.001	0.042	-0.007	-0.008	-0.045	-0.103	0.025	-0.079	-0.193	0.212 (active)
SLC25A36 (UniProt Q96CQ1)	0.006	-0.069	0.013	-0.064	-0.03	0.083	-0.014	0.001	0.107	0.052
TCOF1 isoform 4 (UniProt Q13428)	0.002	0.028	-0.011	0.092	-0.061	-0.051	-0.01	-0.002	0.017	0.028
TIMM21 (UniProt Q9BVV7)	-0.038	-0.171	0.03	-0.078	0.054	-0.205	-0.006	0.01	-0.008	0.055
SSRP1 (UniProt Q08945)	0.118	0.023	0.036	-0.005	-0.037	-0.05	0.028	-0.014	0.008	-0.026
SPAG9 (UniProt O60271)	0.005	-0.041	-0.011	0	-0.034	-0.034	-0.01	-0.031	-0.026	0.041
SPCS2 (UniProt Q15005)	0.5 (active)	-0.061	0.018	-0.039	0.008	0.092	0.03	-0.021	0.002	-0.006
SNX5 (UniProt Q9Y5X3)	-0.06	-0.172	0.015	-0.015	-0.012	-0.066	-0.136	0.008	0.01	-0.085
STARD3 (UniProt Q14849)	0	-0.147	-0.004	0.109	0.018	0.038	0.075	0.035	0.043	-0.047
SUN2 (UniProt Q9UH99)	0.028	0.013	0.017	0.077	-0.044	-0.194	-0.078	-0.007	0.066	0.071
SLC27A4 (UniProt Q6P1M0)	0.134	0.038	0.056	-0.084	-0.001	0.032	0.033	-0.022	0.055	-0.078
SPPL2B (UniProt Q8TCT7)	0.025	-0.223	-0.016	-0.01	-0.113	-0.05	-0.061	0.084	-0.002	0.292 (active)
